KKLEB tox: cytotoxicity in KKLEB CF airway cells, primary screen, cytotoxicity control for CF NF-kB inhibitor project, cell-based, uHTS, fluorescence assay plates. KKLEB CF airway cells viability, ATPlite luminescence, overnight; hits give low values; cells stimulated with P. aeruginosa culture filtrate. activity change (cytotoxicity), % at 5 µM. 0.36% of 360,000 active. AID 602141, 2011;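 active = corrected activity change at or below -50% at 5 µM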
HIF-2a inh: HIF-2a reporter inhibitors, primary screen, luminescence, 786-0 RCC cells; 786-0 RCC cells HIF-2a reporter, luciferase luminescence, overnight; inhibition, % at 18.8 µM; 0.72% of 360,000 active;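 active = inhibition of the luminescence signal of 40% or more relative to plate controls, in a single-dose primary screen at 18.75 µM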
Mdm2-MdmX inh: inhibitors of human Mdm2-MdmX association, primary screen, cell-based, luminescence, split luciferase, SaOS-2, uHTS | inhibition, % at 8 µM | 3% of 330,000 active | SaOS-2 split-luciferase Mdm2/MdmX complementation | Protein Mdm4 (Homo sapiens) + E3 ubiquitin-protein ligase Mdm2 (Homo sapiens), …;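 active = inhibition of at least 50% at 8 µM in the primary screen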
ABHD5 PLIN5 PPI: ABHD5-PLIN5 interaction inhibitors, primary screen, cell lysate, split luciferase complementation, luminescence. Perilipin-5 (Homo sapiens) + 1-acylglycerol-3-phosphate O-acyltransferase ABHD5 (Homo …. Split G. princeps luciferase complementation, 4 h. inhibition, % at 4 µM. 0.78% of 360,000 active. AID 602281, 2012;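 active = inhibition above the mean inhibition across every tested compound plus 3 SD, cut at about 22% in these data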;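 note: 0% = DMSO only wells and the 100% control is not disclosed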
CF NFkB block: inhibitors of PAF-induced NF-kB signaling, primary screen, cell-based, GFP fluorescence, uHTS; inhibition, % at 5 µM; KKLEB NF-kB-GFP reporter, GFP fluorescence overnight; 0.86% of 360,000 active; AID 588850, 2011;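 active = at least 50% inhibition at 5 µM, scaled per plate between neutral and stimulator controls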;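 note: PAF is a Pseudomonas aeruginosa culture filtrate used as stimulus; plate controls were PAF-stimulated DMSO wells for no effect and unstimulated DMSO wells for full effect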
Peg3 prom inh: Peg3 promoter-driven luciferase inhibitors, primary screen, cell-based, HeLa, luciferase luminescence; inhibition, % at 20 µM; HeLa PEG-Prom luciferase reporter, overnight; 1.7% of 360,000 active; AID 588405, 2011;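 active = inhibition of at least 50% at 20 µM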
Starred values were filed as active, the others as inactive; nt = not tested or not shown. Hits are enriched below; roughly 4.6% of the tested compounds scored in any of these assays.

SMILES	KKLEB tox	HIF-2a inh	Mdm2-MdmX inh	ABHD5 PLIN5 PPI	CF NFkB block	Peg3 prom inh
CCOC(=O)c1sc2nc(-c3ccco3)c3c(c2c1N)CC(C)(C)OC3	14	-45	12	30*	-8	25
N#C/C(=C\c1cccn1S(=O)(=O)c1cccc(C#N)c1)S(=O)(=O)c1ccc(F)cc1	-19	10	nt	-6	16	3
CCC(=O)[C@@]1(C)[C@H](C)C[C@H]2[C@@H]3CCC4=CC(=O)C=C[C@]4(C)[C@H]3[C@@H](O)C[C@@]21C	39	22	19	-3	72*	9
COc1cccc(-c2oc3c(c2C#CC2(N)CCCCC2)C(O)CCC3)c1 (stereo not drawn)	nt	-11	nt	-1	nt	nt
O=[N+]([O-])c1nccn1CCCCCCCCCCCN1CCOCC1	-7	-91	nt	-1	-14	-40
COc1ccc(NC(=O)Cc2ccc(C)cc2)c([N+](=O)[O-])c1	1	-20	nt	-2	-20	-12
CCSc1ccccc1C(=O)n1nnc2ccccc21	-19	26	18	2	61*	70*
CCCOc1ccc(C(F)(F)F)cc1NC(=O)C1CC(=O)N(Cc2ccco2)C1 (stereo not drawn)	-26	11	-3	-1	12	17
O=C(NC(c1ccccc1)c1ccc2ccccc2n1)C1CCN(CCOc2ccc(Cl)cc2Cl)CC1 (stereo not drawn)	-21	19	nt	-4	20	102*
COc1ccc(/C=C2\SC(N)=NC2=O)cc1	-4	-51	17	3	16	-22
CCOC(=O)c1cc2c(=O)n3cccc(C)c3nc2n(Cc2ccco2)c1=NC(=O)c1ccccc1	15	-17	23	22*	-124	-23
FC(F)(F)c1cccc(NC(=S)NC(c2ccccc2)c2ccccc2)c1	-42	10	nt	-15	46	50*
CC(=NNC(=S)N1CC2CCC(CC2)C1)c1ccncn1	-21	-137	nt	-21	33	100*
CCC(C)n1ncn(-c2ccc(N3CCN(c4ccc(OCC5COC(Cn6cncn6)(c6ccc(Cl)cc6Cl)O5)cc4)CC3)cc2)c1=O (stereo not drawn)	-2	24	29	8	63*	21
COCCNC(=O)C1(C)CCCN(Cc2c(C)nn(-c3ccccc3)c2C)C1 (stereo not drawn)	4	7	nt	6	-4	14
CCN(CC)CCCNC(=S)N1CCN(c2nc(-c3ccc(F)cc3)cs2)CC1	-10	-5	47	3	13	71*
Cc1ccc(NC(=O)c2ccco2)c(NC(=O)c2ccc(Cl)cc2)c1	6	4	8	-12	-10	23
COc1ccc(NC(=O)N[C@H]2CC[C@@H](CC(=O)NC3CCC3)O[C@@H]2CO)cc1	nt	2	nt	0	nt	nt
COc1cc(-c2cc(NC(C)=O)c3ncc(-c4cc(OC)c(OC)c(OC)c4)n3c2)cc(OC)c1OC	-5	-84	nt	8	-64	52*
COc1ccc(C2c3ccc(O)cc3Oc3ncn(Cc4ccco4)c(=N)c32)cc1 (stereo not drawn)	-11	5	20	10	18	7
CCOc1ccc(Nc2nc(N)c3ccccc3n2)cc1	-56*	47*	-5	6	-8	58*
Cc1ccc(NC(=O)Cn2c(-c3ccc(F)cc3)cnc2SCC(=O)Nc2c(C)cccc2C)cc1	-14	10	3	0	-6	76*
Cc1ccc(-c2nn(-c3ccccc3)cc2CNCc2ccccc2)cc1	-16	-16	36	-6	11	53*
CCCCn1c(N)c(-c2nc3ccccc3s2)c2c([N+](=O)[O-])nn(CC)c(=O)c21	-55*	1	39	4	45	20
CCOC(=O)C1=C(O)c2ccccc2C(=O)/C1=C\c1ccc(C)cc1	5	-63	nt	21	7	75*
SMILES	KKLEB tox	HIF-2a inh	Mdm2-MdmX inh	ABHD5 PLIN5 PPI	CF NFkB block	Peg3 prom inh
CCCCCCNC(=O)OC12CN(C(=O)OC(C)C)N(C(=O)OC(C)C)CC1(O)CN(S(=O)(=O)c1ccc(C)cc1)C2 (stereo not drawn)	-2	-4	nt	5	-14	84*
NC1=C(Cl)C(=O)c2ccc(S(N)(=O)=O)cc2C1=O	-95*	97*	nt	-18	89*	110*
COc1ccccc1N1CCN(C(=O)c2oc3ccc(F)cc3c2C)CC1	-4	9	34	2	13	30
CC(C)COc1ccc(-c2nnc(-c3ccco3)o2)cc1	1	-75	-111	-1	-20	-74
CCCCC(=O)Nc1cccc(-c2csc(-c3ccccc3)n2)c1	9	-141	-1	9	-4	-83
CC1CCCCN1C(=O)CSc1nnc2c(n1)[nH]c1ccc(F)cc12 (stereo not drawn)	5	-36	23	-1	12	-44
CCCC1OC2CC3C4CCC5=CC(=O)C=CC5(C)C4C(O)CC3(C)C2(C(=O)O)O1 (stereo not drawn)	32	29	-4	-5	74*	1
O=C(NNC(=O)C1CCN(S(=O)(=O)c2ccccc2)CC1)c1ccccc1O	11	13	15	7	-20	9
Cn1cc(CNCc2cn(C)nc2-c2ccc(C3CCCCC3)cc2)cn1	-4	7	25	22*	6	21
CC(=O)c1cccc(NC(=O)c2cccc3c(-c4cnn(C)c4)coc23)c1	4	-39	nt	-2	-30	58*
C[C@@H]1CCCCO[C@@H](CN(C)CC2CCCCC2)[C@@H](C)CN([C@H](C)CO)C(=O)c2cc(NS(=O)(=O)c3ccc(Cl)cc3)ccc2O1	16	-43	nt	1	-24	90*
CCOc1ccc(NC(=O)Cn2cncc2-c2ccc([N+](=O)[O-])cc2)cc1	-45	7	nt	-5	-3	81*
CCCCCN(C(=O)CCC(=O)OCc1ccc(C(C)C)cc1)c1c(N)n(CCCC)c(=O)[nH]c1=O	-54*	-5	24	-2	54*	11
COCCNC(=O)C1(C)CCN(C(=O)c2cccnc2Oc2ccccc2)C1 (stereo not drawn)	1	8	nt	4	23	-12
CC(C)[C@@H](CSc1ccccc1)N1CCN(Cc2ccccc2)CCC1=O	4	-1	9	6	-9	5
CCOCCCNC(=O)CSc1nc2nc(C)c(Cc3ccccc3)c(C)n2n1	-5	10	7	-2	-5	4
Cn1cc(-c2csc(C(O)c3ccc(F)cc3)n2)cn1 (stereo not drawn)	-3	5	nt	7	6	-10
